D1 agonist: activates the human D1 dopamine receptor. P21728. HEK293 T-REx D1 cells, calcium flux, agonist mode. activation, % at 2 µM. 360,000 compounds, 1% hits. AID 504660; further: 0% is about no effect
Target sequence (P21728 whole entry, looked up): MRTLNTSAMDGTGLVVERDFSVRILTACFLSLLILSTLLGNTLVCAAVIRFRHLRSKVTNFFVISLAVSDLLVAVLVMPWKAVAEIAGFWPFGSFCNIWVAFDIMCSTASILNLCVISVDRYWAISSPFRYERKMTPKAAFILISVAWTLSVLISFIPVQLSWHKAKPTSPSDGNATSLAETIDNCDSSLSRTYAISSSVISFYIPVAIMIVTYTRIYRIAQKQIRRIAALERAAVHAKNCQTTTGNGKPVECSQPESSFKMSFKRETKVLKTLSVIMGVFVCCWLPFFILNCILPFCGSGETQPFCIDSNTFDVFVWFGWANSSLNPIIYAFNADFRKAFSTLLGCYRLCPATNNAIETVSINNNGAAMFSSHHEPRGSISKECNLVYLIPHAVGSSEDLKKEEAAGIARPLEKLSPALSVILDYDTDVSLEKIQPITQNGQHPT
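Agonism was scored from calcium flux recorded over 180 s (1 read/s) after pintool compound addition, following a 10-cycle baseline. Cells were inducible force-coupled HEK293 TREx D1, plated overnight at 30 C and loaded with no-wash calcium dye.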
D1 antag: blocks dopamine activation of the human D1 receptor; P21728; HEK293 TREx D1 cells, calcium flux, dopamine EC80; hits give low values; activity change, negative = inhibition, % at 10 µM; 360,000 compounds, 3.2% hits; in the data active means activity change below about -30%; further: on the % scale 0 is the no-effect control and ±100 the full control effect
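Inducible Hek293 Trex D1 cells (tetracycline, overnight, 30 C). Calcium dye 30–90 min RT. Antagonist mode: EC80 dopamine added after 180 s compound read.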
TRHR enhancer: allosteric enhancers of human TRH receptor; TRHR cells, fluo-8 calcium fluorescence, EC20 TRH enhancement; AID 493056; enhancement, % at 2 µM; 360,000 compounds, 0.66% hits; P34981; in the data active means enhancement above about 30%; further: 0% is about no effect
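TRHR-expressing cells loaded with fluo-8 calcium dye were read kinetically (ex 480/em 530) during compound addition, then stimulated with an EC20 of TRH (10 nM final). Enhancement of the Gq-mediated intracellular calcium response was scored.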
TRHR ag: TRH receptor (human) agonism; TRHR cells, calcium flux fluo-8, FDSS agonist mode; activation, % at 2 µM; 360,000 compounds, 0.18% hits; AID 493084; further: 0% is about no effect
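TRHR-expressing cells, plated overnight in medium with 10% serum, were loaded with fluo-8 calcium dye at room temperature. After a 10 s baseline, library compound was pin-added and calcium release was recorded kinetically (ex 480/em 530) as agonist response.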
D1 potentiator: human D1 dopamine receptor positive modulation; 360,000 compounds, 0.036% hits; P21728; potentiation, % at 10 µM; HEK293 TREx D1 cells, calcium flux, dopamine EC20 potentiation; in the data active means potentiation above about 30%; further: 0% is about no effect
The depositor's hits bear a star; . = not tested or not shown; ! = a repeat was not active. A selection: hits, their analogues and other compounds. The true share with any hit is near 4.6%. Unless noted, no stated cut-off is given here; in the data, active means activation above about 30%; inactive means the rest.

SMILES	D1 agonist	D1 antag	TRHR enhancer	TRHR ag	D1 potentiator
Cc1nn(C2CCS(=O)(=O)C2)c(Cl)c1/C=C/C(=O)OCC(N)=O (stereo not drawn)	2.2	-15.2	33.3*	0.6	-6.9
COc1ccccc1NC(=S)NC(=O)C1CC1	1.8	-42.3*	-4.7	-0.9	-6.9
CN1CCN(C(=O)CCN2C(=O)c3ccccc3C2=O)CC1	1.1	3.4	4.8	1.5	7.7
Cc1ccc(Nc2cc(C)c(C#N)c3nc4ccccc4n23)c(C)c1	-0.7	-37.9*	4.4	1.6	-8.6
O=C(Nc1ccc2c(c1)OCO2)C1CC(=O)N(CCc2ccccc2)C1 (stereo not drawn)	-1.5	-37.6*	2.8	-0.4	-6.3
Cc1cc(-c2ccc(C(C)C)c(S(=O)(=O)NCCN3CCC(C)CC3)c2)on1	44.2*	-29.5	25.0	-0.2	-6.4
O=C(COC(=O)C12CC3CC(CC(O)(C3)C1)C2)NCCc1ccc(Cl)cc1	1.1	-40.3*	-8.4	-0.1	-13.8
CN1CCc2c(sc(NC(=O)c3ccco3)c2C(N)=O)C1	2.1	-7.6	15.8	1.4	-2.8
CCOc1ccc(N2CC(C(=O)N3CCCC3)CC2=O)cc1 (stereo not drawn)	0.5	-83.2*	4.0	0.1	-4.0
Cc1ccc(C)c(NC(=O)Cn2cnc3nc4c(cc3c2=O)CCCC4)c1	6.9	21.7	-2.4	0.4	4.4
Cc1ccc(NC(=O)CCS(=O)(=O)c2ccc(Br)s2)cc1	4.0	-52.7*	-1.9	-1.0	-8.3
CCOc1ccccc1N1CC(c2nc3ccccc3n2CCCCOc2ccccc2)CC1=O (stereo not drawn)	30.6*	-14.8	-7.0	0.6	0.8
Cc1ccc(C(=O)N2c3nc(-c4ccco4)nn3C3(CCCCC3)[C@@H]3CCCC[C@@H]32)cc1	-0.6	12.0	0.5	-1.2	1.3
CCCC(CCC)=NNc1ccc(S(=O)(=O)Nc2ccccc2OC)cc1[N+](=O)[O-]	2.0	-5.9	13.7	0.0	-1.5
CCOc1ccc(C(C)NC(=S)NCc2ccc(Cl)cc2)cc1 (stereo not drawn)	34.6*	.	-2.9	7.0	-5.5
COc1cc(NC(=O)CCCOc2cc(=O)n(C)c3ccccc23)cc(OC)c1OC	2.5	3.1	14.1	0.6	-1.9
CC(=O)Nc1ccc(NC(=O)c2ccccc2C)cc1	-1.3	5.8	2.1	-0.4	5.5
O=C(COc1cccnc1[N+](=O)[O-])N1CCc2ccccc21	-1.6	12.9	30.6*	-0.3	-0.4
Cc1cccc(-c2nsc(SCC(=O)N3CCCC3)n2)c1	5.0	-37.2*	-9.0	-0.1	-1.4
N#Cc1ccc(C(=O)Nc2ccccc2-c2nc3ccccc3s2)c(F)c1	0.8	-15.4	5.7	2.2	-0.7
O=C(c1ccc(F)cc1)C1CCN(C(=S)NCC2CCCO2)CC1 (stereo not drawn)	16.3	-35.3*	-3.6	0.2	1.3
CCN(CC)CCCNc1oc(-c2ccc(OC)cc2)nc1C#N	5.8	-3.7	21.3	-0.3	-0.2
Cc1cc(NS(=O)(=O)c2ccc(NS(=O)(=O)c3ccc(Br)cc3)cc2)no1	0.9	4.6	33.4*	-0.1	0.5
CC(C)NC(=O)C1CCC(Cn2c(=O)c3sccc3n(CC(=O)NCc3ccccc3)c2=O)CC1 (stereo not drawn)	-0.8	-20.5	-2.2	0.0	-4.2
Cc1cc(C)cc(-n2c(C)cc(C(=O)CSc3nnnn3C)c2C)c1	41.1*	-11.4	-13.4	-1.0	-6.5
SMILES	D1 agonist	D1 antag	TRHR enhancer	TRHR ag	D1 potentiator
CCOC(=O)c1ccc(NC(=O)CC2C(=O)N(c3cccc(OC)c3)C(=O)N2Cc2ccc(OC)cc2)cc1 (stereo not drawn)	5.8	-7.9	-4.7	0.0	-3.0
CC1CCN(CCCCOc2ccc(C(=O)c3ccccc3)cc2)CC1	20.6	-14.3	-0.7	0.9	-8.6
COc1ccc(NC(=S)N(CCO)Cc2ccccc2)cc1	0.7	0.4	-5.5	0.2	-5.5
CC(=O)Nc1ccc(NC(=O)c2ccccc2CCc2ccccc2)cc1	3.8	-30.9*	0.5	-0.9	-11.8
O=C(NCc1nnc(-c2cc3ccccc3[nH]2)s1)c1ccccc1	2.8	3.8	-2.6	1.4	-5.1
COC(=O)c1ccc(NC(=O)COc2ccc([N+](=O)[O-])cc2)cc1	18.0	-35.1*	10.9	-1.3	-4.4
CCN(CC)c1ccc(NC(=O)c2cc(C)nc3c2c(C)nn3-c2ccc(C)cc2)c(C)c1	1.8	-3.0	-18.2	0.6	4.3
